Values without a mark were called inactive. How the calls were made is not given here.

The test concerns Aerobactin synthetase IucA (Klebsiella pneumoniae hvKP1). In words: Biochemical IucA enzyme inhibition primary screen of the Spectrum library (AID 1346200).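 Further: 100% = wells without compound and 0% = wells lacking enzyme.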 To be noted: malachite green pyrophosphate, A620, at 8 µM, stronger effect = lower value.
Take `C=C(C)[C@H]1COc2cc3oc(=O)ccc3cc2O1`: the activity remaining is 118%. In the case of `C[C@H]1[C@H](C)CC[C@]2(CO)CC[C@]3(C)C(=CCC4[C@@]5(C)CC[C@H](O)C(C)(C)C5CC[C@]43C)[C@H]12` (stereo not given in full) it was 117%; in that of `C=C1C(N)CC2CC1C2(C)C` (stereo not given), 96.6%.

As to `CC(=O)OCC(=O)[C@@]1(O)CCC2C3CCC4=CC(=O)C=CC4(C)C3[C@@H](O)C[C@@]21C` (stereo not given in full), the activity remaining is 81.1%. In the case of `COC(=O)C1=CO[C@@H](C)[C@@H]2CN3CC[C@@]4(C(=O)Nc5ccccc54)[C@H]3CC12` (stereo not given in full) it was 101%; in that of `CC1(C)S[C@@H]2C(N3C(=O)[C@@H](c4ccccc4)NC3(C)C)C(=O)N2[C@H]1C(=O)O` (stereo not given in full), 108%; in that of `CC(=O)[C@H]1CCC2C3CC=C4C[C@@H](OC(=O)CCC(=O)O)CC[C@]4(C)C3CC[C@@]21C` (stereo not given in full), 117%. The figure for `Cc1cc(=O)oc2cc(O)c(O)cc12` is 118%; for `CC(=O)[C@H]1CCC2C3CC=C4C[C@@H](O)CC[C@]4(C)C3CC[C@@]21C` (stereo not given in full) it is 99.4%. As to `COC(=O)C[C@H]1C(C)(C)C(=O)[C@@H]2CC3=C4CC(=O)O[C@@H](c5ccoc5)[C@]4(C)CCC3C1(C)C2=O` (stereo not given in full), the activity remaining was 102%. The figure for `CNCC[C@H](Oc1cccc2ccccc12)c1cccs1` is 114%; for `Nc1nc2c(c(=O)[nH]1)NC(CNc1ccc(C(=O)N[C@H](CCC(=O)O)C(=O)O)cc1)=CN2` it is 102%; for `CC(CCC(=O)O)[C@H]1CCC2C3CC[C@@H]4C[C@H](O)CC[C@]4(C)C3C[C@H](O)[C@@]21C` (stereo not given in full) it is 116%.

Consider `C=C(C)C1Cc2c(ccc(C(=O)O)c2O)O1` (stereo not given), for which the activity remaining is 120%.

`C[C@@H]1CCC2[C@](C)(CO)[C@@H](O)CC[C@]2(C)[C@@]12CC[C@@](CO)(CCO)O2` (stereo not given in full): the activity remaining is 113%. In the case of `CCN(CCO)CCCC(C)Nc1ccnc2cc(Cl)ccc12` (stereo not given) it was 109%; in that of `COc1cc2ccc(=O)oc2c(O)c1O`, 112%; in that of `O=C1C(CCS(=O)c2ccccc2)C(=O)N(c2ccccc2)N1c1ccccc1` (stereo not given), 116%.

For `CCCCCC1C(=O)CCC1CC(=O)OC` (stereo not given), the activity remaining was 118%. As for `Cn1c([N+](=O)[O-])cnc1COC(N)=O`, the activity remaining is 104%. As for `CCOC(=O)c1ccc(O)cc1`, the activity remaining is 114%.

As for `CC(=O)N[C@@H]1[C@@H](O)[C@H](O)[C@@H](CO)O[C@H]1O`, the activity remaining is 106%. In the case of `NC(=O)c1ncn(C2O[C@H](CO)[C@@H](O)[C@H]2O)c1N` (stereo not given in full) it was 99.1%; in that of `CC(=O)Oc1ccc(O)cc1`, 122%.

As for `O=C(O)c1ccccc1`, the activity remaining was 115%.

As for `Clc1ccccc1CN1CCc2sccc2C1`, the activity remaining is 109%. As to `COc1c(C)c2c(c(O)c1C/C=C(\C)CCC(=O)O)C(=O)OC2`, the activity remaining was 98.9%.

On to `O=C(O[C@@H]1Cc2c(O)cc(O)cc2O[C@@H]1c1cc(O)c(O)c(O)c1-c1c([C@H]2Oc3cc(O)cc(O)c3C[C@H]2OC(=O)c2cc(O)c(O)c(O)c2)cc(O)c(O)c1O)c1cc(O)c(O)c(O)c1`, for which the activity remaining was 111%.

Take `CCCCCC/C=C\CCCCCCCc1cccc(O)c1C(=O)O`: the activity remaining was 112%.

As for `COc1ccc2cc(CCC(C)=O)ccc2c1`, the activity remaining is 99.8%.

Take `CCc1cc(C(N)=S)ccn1`: the activity remaining is 105%. The figure for `CCOC(=O)c1ccc(N)cc1` is 113%; for `CC(C)=CCc1c2c(c(O)c3c(=O)c(O)c(-c4ccccc4)oc13)C=CC(C)(C)O2` it is 110%. In the case of `CC(C)CCCC(C)C1CCC2C3C[C@@H](O)[C@@]4(O)C[C@@H](O)CC[C@]4(C)C3CC[C@]12C` (stereo not given in full) it was 123%; in that of `CN(C)CCN(Cc1ccccc1)c1ccccn1`, 109%.

Consider `CNCC[C@@H](Oc1ccccc1)c1ccccc1`, for which the activity remaining is 111%. Consider `CC(=O)Oc1cc2c(c(C)c1OC(C)=O)CC=C1[C@@]2(C)CC[C@@]2(C)C3C[C@](C)(C(=O)O)CC[C@]3(C)CC[C@]12C` (stereo not given in full), for which the activity remaining is 95.9%. The figure for `COc1ccc(C[C@H](N)C(=O)N[C@@H]2[C@@H](CO)OC(n3cnc4c(N(C)C)ncnc43)[C@@H]2O)cc1` (stereo not given in full) is 87.5%. In the case of `C[C@H]1[C@H](C)CC[C@]2(C(=O)O)CC[C@]3(C)C(=CCC4[C@@]5(C)C[C@@H](O)[C@H](O)[C@@](C)(CO)C5[C@H](O)C[C@]43C)[C@H]12` (stereo not given in full) it was 110%. In the case of `CC(C)C(C)/C=C/C(C)[C@H]1CCC2C3=CCC4CC(=O)CC[C@]4(C)C3CC[C@@]21C` (stereo not given in full), the activity remaining was 92.7%.

Values taken from PubChem BioAssay.
